According to PubChem BioAssay AID720511 (Broad Institute, 2013):
Screen size: about 350,000 compounds; about 1,300 (0.37%) were called active.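 Rule for the calls: active = mean added fluorescence quench of at least 8% versus neutral control, with both replicates also reaching 8%; inconclusive = only one of the mean or replicate conditions met; inactive = mean below 8% and not both replicates reaching 8%.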 The entries come from a sample that favours actives as a whole.

Experiment: F508del CFTR correction, initial screen, CFBE line, single point (AID 720511);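 note: cells transiently co-express mutant CFTR-F508del with the halide-sensitive YFP; corrector assay measuring rescue of mutant channel to the surface after 24 h compound exposure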
Conditions: CFBE cells, YFP halide quenching, at 7.58 µM, hits give high values, % fluorescence drop versus neutral controls, stimulated with forskolin plus potentiator P3

Activity (quench increase), inactive:
Cc1ccc(Cl)c(OCC(=O)N2CCc3ccccc3C2)c1 0.464%
CC(C)CC#Cc1ccc2c(c1)O[C@@H](CN(C)C(=O)c1ccccn1)[C@@H](C)CN([C@H](C)CO)S2(=O)=O 0.306%
C[C@@H]1CN([C@H](C)CO)C(=O)c2cccc(NC(=O)Nc3cccc4ccccc34)c2O[C@@H]1CN(C)C(=O)Nc1ccc(F)cc1 1.61%
CCCn1nc(C(=O)Nc2ccc3nc(C)sc3c2)c2ccccc2c1=O -0.539%
CO[C@H]1CN(C)C(=O)c2ccc(NC(=O)c3cccc(F)c3)cc2OC[C@H](C)N(CC2CC2)C[C@@H]1C -0.247%
CCS(=O)(=O)N1CC2(CN(C(=O)c3ccc(F)cc3)[C@H](CO)c3c2c2ccc(OC)cc2n3C)C1 2.9%
COc1ccc(CNS(=O)(=O)c2ccc(-c3cnc(C4CC4)o3)cc2)cc1 -1.13%
CC1(C(=O)NCc2ccc(F)c(F)c2)Cc2c(-c3ccc4c(c3)OCO4)ccnc2O1 (stereo unspecified) 0.827%
CO[C@H]1CN(C)C(=O)c2cc(NC(C)=O)ccc2OC[C@H](C)N(C(=O)C2CC2)C[C@H]1C 4.09%
O=C(c1ccccn1)N1CC[C@@H]2[C@H]1c1cc(-c3ccccc3)ccc1N[C@@H]2CO -1.72%
Cc1ccc2[nH]c(=O)c(CC(=O)O)c(-c3ccccc3)c2c1 -4.85%
COc1ccc2c3c([nH]c2c1)[C@H](CO)N(C(=O)c1ccccc1)CC31CN(C(=O)Nc2cccc(F)c2)C1 0.989%
COCCCNc1ccn2nc(-c3ccc(CC(C)C)cc3)cc2n1 2.65%
CCOC(=O)C(C)Oc1cccc2c(=O)n(CC(=O)NCCc3ccc(OC)c(OC)c3)ccc12 (stereo unspecified) 2.66%
C[C@@H]1CN([C@@H](C)CO)S(=O)(=O)c2ccc(-c3ccc(F)cc3)cc2O[C@@H]1CN(C)CC1CC1 2.11%
CC(=O)Nc1cccc(-c2ccnc3c2CC(C)(C(=O)NCc2ccco2)O3)c1 (stereo unspecified) 7.38%
Cn1c(Nc2cccc(Cl)c2)nc2ccccc21 0.14%
CN(C)CCN1CCN(c2cc(-c3cccc(Cl)c3)nc3ccnn23)CC1 -1.38%
Cc1ccc(S(=O)(=O)N(C)C[C@@H]2Oc3c(NC(=O)Nc4ccc(F)cc4)cccc3C(=O)N([C@H](C)CO)C[C@H]2C)cc1 0.333%
Cc1ccc(S(=O)(=O)Nc2ccc3c(c2)C(=O)N([C@@H](C)CO)C[C@@H](C)[C@H](CN(C)Cc2ccncc2)O3)cc1 -0.494%
C[C@@H]1CCCCO[C@H](CN(C)Cc2ccc(Cl)c(Cl)c2)[C@@H](C)CN([C@@H](C)CO)C(=O)c2cc(NC(=O)Nc3ccccc3)ccc2O1 0.025%
Cc1ccc(C(=O)OCC(=O)N2CC(C)CC(C)C2)cc1S(=O)(=O)N1CCCCC1 (stereo unspecified) 0.347%
COc1ccc(CNC(=O)COC(=O)c2ccc(C)c(S(=O)(=O)N3CCOCC3)c2)cc1OC -3.23%
Cc1cc(C)c(C#N)c(Nc2cccc(Br)c2)n1 -5.44%
C[C@H]1CN([C@@H](C)CO)C(=O)c2ccccc2-c2ccccc2CO[C@@H]1CN(C)C(=O)CCN(C)C -0.09%
O=C(Nc1ccc(F)cc1)N[C@H]1CC[C@H](CCn2cc(C3(O)CCCC3)nn2)O[C@@H]1CO 0.048%
CC(C)c1cc(C(=O)NC2CCCCCC2)c2ccccc2n1 0.503%
O=C(NNC(=O)C(O)c1ccccc1)NC1CCCCC1 (stereo unspecified) -1.37%
CNC[C@H]1OCCCC[C@@H](C)Oc2ccc(NC(=O)Cc3ccccc3)cc2C(=O)N([C@H](C)CO)C[C@@H]1C -0.325%
CCCNC(=O)N(C)C[C@@H]1Oc2ncc(-c3cccc(C#N)c3)cc2C(=O)N([C@@H](C)CO)C[C@@H]1C 0.957%
O=C(c1cnccn1)N1CC[C@@H]2[C@H](CO)Nc3ccc(-c4cccc(F)c4)cc3[C@@H]21 2.08%
CCNC(=O)C1CCCN(C(=O)c2ccc(OC)cc2OC)CC1 (stereo unspecified) -1.31%
CCOC(=O)C1CCCN(C(=O)c2ccc(C)c(F)c2)CC1 (stereo unspecified) 0.23%
CCCNC(=O)N1[C@H](CO)[C@@H]2c3ccccc3N(C(=O)C3CCOCC3)C[C@@H]21 2.24%
COc1ccc(NC(=O)N(C)C[C@@H]2OCCCC[C@@H](C)Oc3ccc(NS(=O)(=O)c4cn(C)cn4)cc3C(=O)N([C@@H](C)CO)C[C@H]2C)cc1 0.433%
Cn1cc(C(=O)c2ccc(Cl)cc2Cl)cc1C(=O)NN -2.38%
CC(C)(C)NC(=O)NC(=O)COC(=O)Cc1ccc(Cl)cc1Cl 1.27%
C[C@H]1CN([C@@H](C)CO)C(=O)c2cc(C#CC(C)(C)O)cnc2O[C@H]1CN(C)C(=O)CC1CC1 0.266%

Activity (quench increase), active:
CCCC(=O)Nc1nc2ccc(NC(=O)c3c(F)c(F)c(OC)c(F)c3F)cc2s1 13.3%
Oc1cccc(/C=N/Nc2ccc(Cl)nn2)c1O 13.3%
NS(=O)(=O)c1cc(Cl)c(Cl)c(S(N)(=O)=O)c1 9.04%
Cc1ccc(C(=O)OCC(=O)NCc2cc(C)c(O)c(C)c2)cc1S(=O)(=O)N1CCCCC1 9.62%
Cc1cc(Nc2ccc(Br)cc2)nc2ccccc12 10.3%
Cc1nc(/N=C(\N)NC(=O)NC2CCCCC2)nc2ccccc12 12.3%
CCNC(=O)C1CCCN(C(=O)c2cc(F)ccc2C)CC1 (stereo unspecified) 10%
CC(C)(C)c1cc(C(=O)NN)n(Cc2ccc(Cl)cc2Cl)n1 8.63%
